The source of these data is PubChem BioAssay.

Molecules are shown by their SMILES. The source made the active and inactive calls.

Tested on in one test: not listed separately
The test is described as follows: modulators of S6 phosphorylation in cells, primary screen, cell-based, A549, cytoblot, luminescence, serum-stimulated (AID 1158).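 Note: serum-stimulated A549 lung adenocarcinoma cells; signal is phosphorylated S6 detected by cytoblot immunostaining with HRP secondary.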 Conditions: A549 phospho-S6 cytoblot, 5 h, higher = more signal.
`O=C1OCCC=C[C@H]2OC34C=CCN(c5ccc(Cl)cc5)C(=O)[C@H]3N(CCCO)C(=O)[C@@H]4C12` (stereo partly drawn) had a z-score of 1.61. Same read-out and setting: in the case of `COc1ccc(C(O)C2C=CC3C(=O)N(C)C(=O)C3N2N(c2ccccc2)c2ccccc2)c2ccccc12` (stereo not drawn) it was -1.19; in that of `COCC(=C=CC[C@H](O)c1cccc(OCCO)c1)CCO`, 0.0095. Same read-out and setting: in the case of `CC[C@@H]1C=C(C(=O)O)[C@H](c2ccc(C)cc2)N1S(=O)(=O)c1ccc(C)cc1` it was -0.362; in that of `O=C1NC(=O)C2C1C=CC(C(O)C1CC=CCC1)N2Nc1ccccn1` (stereo not drawn), -0.259; in that of `COc1ccc(C(=O)Nc2cccc(CN3C(=O)[C@]4(O[C@H](CCn5cc(CCO)nn5)[C@@H]([Si](C)(C)c5ccc(OC)cc5)[C@@H]4C)c4ccccc43)c2)cc1`, -0.815. Still for that read-out and setting: with `CS(=O)(=O)CCOC(=O)C1=CC(CCCO)=CC(c2ccc(CN3CCCC3)cc2)N(Cc2cccc(OC(F)(F)F)c2)C=C1C(=O)OCCS(C)(=O)=O` (stereo not drawn) the figure was 0.219; with `COC(=O)c1c2oc(c1C(=O)OC)C(=O)N[C@@H](C(C)C)Cn1cc(nn1)C1(CCCCC1)NC(=O)N[C@H](CO)CC2`, 0.223; with `O=C1O[C@@H](c2ccccc2)[C@@H](c2ccccc2)N2[C@@H](c3ccc(OCCO)cc3)[C@]3(C(=O)Nc4ccc(C#CCCO)cc43)[C@@H](C(=O)NC[C@H](O)c3ccccc3)[C@H]12`, 0.136.

With `CC(c1ccccc1)C(O)C1C=CC2C(=O)N(c3ccccc3)C(=O)C2N1Nc1ccccc1` (stereo not drawn), the z-score was determined as 1.95. On the same count and under the same terms, in the case of `CC1CC/C=C\[C@H]2OC34C=CCN(Cc5ccccc5)C(=O)[C@H]3N(C(C)CO)C(=O)[C@@H]4C2C(=O)O1` (stereo partly drawn) it was -0.0395.

For the next test, the target named is NADPH oxidase 2 (Homo sapiens) (UniProt P04839). The test is described as follows: NOX2-dependent H2O2 signal modulators, primary screen, NOX inhibitor project, cell-based, HEK293-NOX2, PMA-stimulated, Amplex Red fluorescence (AID 1159). Note: test concentration not given here. Conditions: 45 min, higher = more signal, called active from +8 up or from −8 down.
NADPH oxidase 2 (Homo sapiens), sequence (P04839 whole entry, looked up): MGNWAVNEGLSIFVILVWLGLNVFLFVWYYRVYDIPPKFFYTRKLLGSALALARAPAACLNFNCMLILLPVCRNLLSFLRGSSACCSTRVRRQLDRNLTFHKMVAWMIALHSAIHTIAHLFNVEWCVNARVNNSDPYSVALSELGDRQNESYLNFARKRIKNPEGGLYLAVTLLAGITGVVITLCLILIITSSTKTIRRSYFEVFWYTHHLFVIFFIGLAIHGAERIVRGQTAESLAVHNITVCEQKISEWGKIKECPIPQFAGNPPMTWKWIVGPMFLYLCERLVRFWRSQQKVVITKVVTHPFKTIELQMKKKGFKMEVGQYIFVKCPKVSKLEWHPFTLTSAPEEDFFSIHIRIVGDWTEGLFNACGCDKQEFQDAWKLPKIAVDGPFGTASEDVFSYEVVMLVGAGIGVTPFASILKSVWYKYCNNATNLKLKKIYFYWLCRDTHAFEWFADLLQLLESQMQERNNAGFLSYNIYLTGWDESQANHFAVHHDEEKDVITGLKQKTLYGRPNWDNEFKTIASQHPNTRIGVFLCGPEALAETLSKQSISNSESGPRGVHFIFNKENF
As to `COc1ccc([Si](C)(C)[C@@H]2[C@@H](CCO)O[C@]3(C(=O)N(Cc4cccc(N5CCOC5=O)c4)c4ccccc43)[C@H]2C)cc1`, the z-score was -0.327 (inactive). On the same count and under the same terms, with `CCOC(=O)C1=CC[C@H]2C(=O)N(c3ccccc3)C(=O)[C@@H]12` the figure was -0.234 (inactive); with `CCOC(=O)C[C@H]1[C@H](OC(=O)c2ccc(C(=O)c3ccccc3)cc2)[C@@H](NC(=O)Cc2ccc(OC)cc2)c2cc(OCCCO)ccc2N1C(=O)c1ccc2ccccc2n1`, -1.03 (inactive); with `COC(=O)[C@@]1(Cc2ccc(F)cc2)[C@H]2c3cc(C(=O)N(C)C)n(Cc4cc(C)n(C)n4)c3C[C@H]2CN1C(=O)c1ccccc1`, 0.743 (inactive).

For the molecule `CCCC[C@@H]1C[C@H]1[C@@H](NC(=O)c1cccnc1)c1ccc(Cl)cc1`, the z-score is -0.56 (inactive). The same measure, in the same setting: in the case of `[N-]=[N+]=Nc1ccccc1C[C@@]1(C(=O)N2CCCCC2)N=C(c2ccc(OCCCO)cc2)O[C@@H]1c1ccccc1N=[N+]=[N-]` it was 0.0863 (inactive); in that of `C=CCC(OC(C)=O)[C@@H]1[C@@H](N(Cc2ccc(-c3cccc(C(F)(F)F)c3)o2)C(=O)c2cccc3ccccc23)c2cc(OCCCO)ccc2N1C(=O)Cc1ccc2ccccc2c1` (stereo partly drawn), -2.15 (inactive); in that of `CCCCN1CC=CC23O[C@@H]4C=CCOC(=O)[C@@H]4[C@H]2C(=O)N(CCCCCCO)[C@@H]3C1=O` (stereo partly drawn), 1.09 (inactive).

With `O=C1C2C=CC(C(O)C=Cc3ccc([N+](=O)[O-])cc3)N(n3cnnc3)C2C(=O)N1Cc1ccccc1` (stereo not drawn), the z-score was -0.526 (inactive). On the same count and under the same terms, in the case of `O=C1[C@H]2C=C(Br)[C@H](C[C@@H]2OCCCCCCO)[C@@]12CO2` it was 0.486 (inactive); in that of `CCCCCCCCCCC(O)C1C=CC2C(=O)NC(=O)C2N1Nc1ccc(Cl)cc1Cl` (stereo not drawn), 0.684 (inactive). Same read-out and setting: in the case of `C=CC1c2cc(O)c(OC)cc2CCN1Cc1cccc(OC(F)(F)F)c1` (stereo not drawn) it was -4.69 (inactive); in that of `CC(C)[Si](C#C[Si](C(C)C)(C(C)C)C(C)C)(O[C@H](C)c1cn(Cc2ccccc2)nn1)C(C)C`, 0.667 (inactive); in that of `O=C1O[C@H](c2ccccc2)[C@H](c2ccccc2)N2[C@H]1[C@@H](C(=O)NC[C@H](O)c1ccccc1)[C@]1(C(=O)Nc3ccc(C#CC4=CCCCC4)cc31)[C@H]2c1ccccc1OCCO`, 1.42 (inactive). Still for that read-out and setting: in the case of `COc1ccc(-c2cc3c(c(Cc4ccccc4)n2)[Si](C(C)C)(C(C)C)OC3)cn1` it was -1.62 (inactive). For the molecule `C=CCC(OC(C)=O)[C@@H]1[C@@H](N(Cc2ccc(-c3cccc(C(F)(F)F)c3)o2)C(=O)Cc2ccc(OC)cc2)c2cc(OCCCO)ccc2N1C(=O)c1ccc2ccccc2c1` (stereo partly drawn), the z-score is -2.68 (inactive).

Consider `CCC(CC)C(O)C1C=CC2C(=O)N(c3ccccc3)C(=O)C2N1Nc1ccccc1` (stereo not drawn), for which the z-score was -0.588 (inactive).
